Assay results: PubChem BioAssay (NCI)
This is part of a sample that, as a whole, favours compounds with a hit. Of some 83,000 tested, about 20% had one in any assay.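 Single-concentration screen, 48 h exposure, 96-well plates. Endpoint: percent growth. Below 10 = active.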 Activity calls are given as the source filed them.

Assays:
Assay in all cases: NCI-60 one-dose screen, 48 h (100 = growth as untreated, 0 = no growth, -100 = all killed)
Conditions in all cases: 10 µM unless noted
HCT-15 colon = tested on: HCT-15 colon
HT29 colon = tested on: HT29 colon
SNB-75 CNS = tested on: SNB-75 CNS
SNB-19 CNS = tested on: SNB-19 CNS
U251 CNS = tested on: U251 CNS
PC-3 prostate = tested on: PC-3 prostate
SK-MEL-5 melanoma = tested on: SK-MEL-5 melanoma
UACC-62 melanoma = tested on: UACC-62 melanoma
LOX IMVI melanoma = tested on: LOX IMVI melanoma
SK-MEL-28 melanoma = tested on: SK-MEL-28 melanoma
SK-MEL-2 melanoma = tested on: SK-MEL-2 melanoma
EKVX NSCLC = tested on: EKVX NSCLC
SN12C renal = tested on: SN12C renal
UO-31 renal = tested on: UO-31 renal
TK-10 renal = tested on: TK-10 renal
ACHN renal = tested on: ACHN renal
CAKI-1 renal = tested on: CAKI-1 renal
A498 renal = tested on: A498 renal
CCRF-CEM leukemia = tested on: CCRF-CEM leukemia
MOLT-4 leukemia = tested on: MOLT-4 leukemia

Measured: growth

Cn1cc(-c2noc(-c3cn(C)c4ncc(F)cc34)n2)c2cc(Cl)ccc21
active: SNB-75 CNS -24.2%
inactive: HCT-15 colon 65.8% | HT29 colon 25.5% | SNB-19 CNS 70.1% | U251 CNS 19.4% | PC-3 prostate 79.4% | SK-MEL-5 melanoma 87% | UACC-62 melanoma 77.8% | LOX IMVI melanoma 52.5% | SK-MEL-28 melanoma 85.8% | SK-MEL-2 melanoma 101% | EKVX NSCLC 47.1% | SN12C renal 40.8% | UO-31 renal 53.3% | TK-10 renal 28% | ACHN renal 10.2% | CAKI-1 renal 43.2% | A498 renal 69.2% | CCRF-CEM leukemia 99.7%

COc1ccc2c(c1)C(C)Cc1c(Cl)ncnc1N2C (centres undefined)
inactive: SNB-19 CNS 27.7% | U251 CNS 15.5% | PC-3 prostate 11.4% | SK-MEL-28 melanoma 14.8% | EKVX NSCLC 12.4% | UO-31 renal 16.9% | TK-10 renal 13% | CCRF-CEM leukemia 13.8%
active: HCT-15 colon 4.94% | HT29 colon -3.53% | SNB-75 CNS 2.7% | SK-MEL-5 melanoma -83.6% | UACC-62 melanoma 0.755% | LOX IMVI melanoma -69.2% | SK-MEL-2 melanoma -29.4% | SN12C renal -0.561% | ACHN renal 9.12% | CAKI-1 renal 2.36% | A498 renal -39.3%

COc1c(C(C)=O)c(OCCCCOc2c(C(C)=O)c(OC)c3ccoc3c2OC)c(OC)c2occc12
inactive: HCT-15 colon 78.8% | HT29 colon 65.9% | SNB-75 CNS 107% | SNB-19 CNS 80% | U251 CNS 79.9% | PC-3 prostate 55.2% | SK-MEL-5 melanoma 51.3% | UACC-62 melanoma 55.8% | LOX IMVI melanoma 74.5% | SK-MEL-28 melanoma 96.3% | SK-MEL-2 melanoma 42% | EKVX NSCLC 56.7% | SN12C renal 88.1% | UO-31 renal 124% | TK-10 renal 43.8% | ACHN renal 75.7% | CAKI-1 renal 68% | A498 renal 81.1% | CCRF-CEM leukemia 58%

N#Cc1c(N2CCOCC2)nc(=S)[nH]c1-c1ccco1
inactive: HCT-15 colon 71.4% | HT29 colon 63.7% | SNB-75 CNS 15.9% | SNB-19 CNS 83.8% | U251 CNS 76.4% | PC-3 prostate 42.6% | SK-MEL-5 melanoma 62.6% | UACC-62 melanoma 43.7% | LOX IMVI melanoma 63.7% | SK-MEL-28 melanoma 77.6% | SK-MEL-2 melanoma 37.1% | EKVX NSCLC 48.8% | SN12C renal 77.6% | UO-31 renal 66% | TK-10 renal 47.1% | ACHN renal 64.2% | CAKI-1 renal 58.2% | CCRF-CEM leukemia 49.6%
active: A498 renal -1.37%

COc1cc(Cl)cc(-c2nn(C(=O)NS(=O)(=O)c3ccccc3)cc2-c2ccncc2)c1
inactive: HCT-15 colon 111% | HT29 colon 41.1% | SNB-19 CNS 105% | U251 CNS 81.5% | PC-3 prostate 91.4% | SK-MEL-5 melanoma 93.3% | UACC-62 melanoma 82.7% | LOX IMVI melanoma 59.1% | SK-MEL-28 melanoma 98.7% | SK-MEL-2 melanoma 98.7% | EKVX NSCLC 61.2% | SN12C renal 94.5% | UO-31 renal 70.6% | TK-10 renal 97.2% | ACHN renal 80% | CAKI-1 renal 80.9% | A498 renal 82.9% | CCRF-CEM leukemia 94.6% | MOLT-4 leukemia 82.8%
active: SNB-75 CNS 3.59%

COc1cc(-c2nc(SCCC(C)C)nc(Nc3ccc(S(N)(=O)=O)cc3)c2C#N)cc(OC)c1OC
active: HT29 colon 2.83% | PC-3 prostate 9.42% | LOX IMVI melanoma 5.65%
inactive: HCT-15 colon 14% | SNB-75 CNS 47.6% | SNB-19 CNS 54.3% | U251 CNS 31.5% | SK-MEL-5 melanoma 37.4% | UACC-62 melanoma 45.7% | SK-MEL-28 melanoma 59.1% | SK-MEL-2 melanoma 51.4% | EKVX NSCLC 45.1% | SN12C renal 26.4% | UO-31 renal 14.7% | TK-10 renal 50% | ACHN renal 29.5% | CAKI-1 renal 17.1% | A498 renal 43.5% | CCRF-CEM leukemia 14.1%

CCCCC(CCCCCC(CCCC)C1NC(C)Cc2cc(OC)c(OC)cc21)C1NC(C)Cc2cc(OC)c(OC)cc21 (centres undefined)
active: HCT-15 colon -95.5% | HT29 colon -86.3% | SNB-75 CNS -99.9% | SNB-19 CNS -69.8% | U251 CNS -94.7% | PC-3 prostate -60.8% | SK-MEL-5 melanoma -96.1% | UACC-62 melanoma -70% | LOX IMVI melanoma -99.1% | SK-MEL-28 melanoma -98% | SK-MEL-2 melanoma -81.9% | EKVX NSCLC -61.2% | SN12C renal -21.3% | UO-31 renal -83.5% | TK-10 renal -94.5% | ACHN renal -100% | CAKI-1 renal -63.9% | A498 renal -12.3% | CCRF-CEM leukemia -43.3%

CCCCCn1c(C)cc(/C=C\c2ccc3cc(C)ccc3[n+]2C)c1C
active: HCT-15 colon -12% | HT29 colon -61.8% | SNB-75 CNS -94.4% | SNB-19 CNS -89.8% | U251 CNS -93.9% | PC-3 prostate -47.9% | SK-MEL-5 melanoma -95.7% | UACC-62 melanoma -89.8% | LOX IMVI melanoma -72.4% | SK-MEL-28 melanoma -87.1% | SK-MEL-2 melanoma -81.9% | EKVX NSCLC -47.9% | SN12C renal -90.3% | UO-31 renal -61.4% | TK-10 renal -57.6% | ACHN renal -89.3% | CAKI-1 renal -80.3% | A498 renal -46% | CCRF-CEM leukemia -13.3% | MOLT-4 leukemia 7.02%

CCN(CC)c1ccc2cc(C(Nc3ccc(C)cc3)c3nnnn3C(C)(C)C)c(=O)oc2c1 (centres undefined)
inactive: HCT-15 colon 98.3% | HT29 colon 94.8% | SNB-75 CNS 77.6% | SNB-19 CNS 87.8% | U251 CNS 89.2% | PC-3 prostate 73.7% | SK-MEL-5 melanoma 83.4% | UACC-62 melanoma 71.7% | LOX IMVI melanoma 94.8% | SK-MEL-28 melanoma 106% | SK-MEL-2 melanoma 94.3% | EKVX NSCLC 86.9% | SN12C renal 91.8% | UO-31 renal 72.5% | TK-10 renal 90.7% | ACHN renal 98.2% | CAKI-1 renal 79.2% | A498 renal 94.7% | CCRF-CEM leukemia 98.6% | MOLT-4 leukemia 65.5%

COc1ncc(-c2ccc3nc(N)n(-c4ccccc4C(F)(F)F)c(=O)c3c2)cc1S(=O)(=O)Nc1ccc(F)cc1F
active: SK-MEL-5 melanoma -48.9% | LOX IMVI melanoma -52.2% | UO-31 renal -13.4% | A498 renal -22.2%
inactive: HCT-15 colon 29.4% | HT29 colon 10.8% | SNB-75 CNS 28.2% | SNB-19 CNS 76.1% | U251 CNS 28.2% | PC-3 prostate 39% | UACC-62 melanoma 68.8% | SK-MEL-28 melanoma 53.9% | SK-MEL-2 melanoma 29.2% | EKVX NSCLC 20.9% | SN12C renal 56% | TK-10 renal 54.5% | ACHN renal 69.3% | CAKI-1 renal 17.3% | CCRF-CEM leukemia 24.5% | MOLT-4 leukemia 74.5%

CC1=C/C(=C(\c2cc(C)c(O)c(C(=O)O)c2)c2c(Cl)cccc2Cl)C=C(C(=O)O)C1=O
inactive: HCT-15 colon 105% | HT29 colon 97.8% | SNB-75 CNS 90.3% | SNB-19 CNS 91.3% | U251 CNS 104% | PC-3 prostate 89% | SK-MEL-5 melanoma 100% | UACC-62 melanoma 94.9% | LOX IMVI melanoma 95.7% | SK-MEL-28 melanoma 116% | SK-MEL-2 melanoma 104% | EKVX NSCLC 95.3% | SN12C renal 97.1% | UO-31 renal 67.8% | TK-10 renal 108% | ACHN renal 92.7% | CAKI-1 renal 88.1% | A498 renal 110% | CCRF-CEM leukemia 103% | MOLT-4 leukemia 102%

O=C1CC(C(F)(F)F)Cc2nc3ccc(Br)cc3cc21 (centres undefined)
inactive: HCT-15 colon 89.9% | HT29 colon 98.2% | SNB-75 CNS 78.5% | SNB-19 CNS 92% | U251 CNS 92.2% | PC-3 prostate 82% | SK-MEL-5 melanoma 92.6% | UACC-62 melanoma 81.1% | LOX IMVI melanoma 91.1% | SK-MEL-28 melanoma 96.5% | SK-MEL-2 melanoma 107% | EKVX NSCLC 81% | SN12C renal 85.8% | UO-31 renal 59.7% | TK-10 renal 145% | ACHN renal 91.5% | CAKI-1 renal 75.5% | A498 renal 49.7% | CCRF-CEM leukemia 98.1% | MOLT-4 leukemia 77.8%

O=C(Nc1cccc2ccccc12)c1cc2ccccc2cc1O
inactive: HCT-15 colon 19.1% | HT29 colon 68.9% | SNB-75 CNS 12.8% | SNB-19 CNS 22.9% | UACC-62 melanoma 17.4% | LOX IMVI melanoma 13.7% | SK-MEL-28 melanoma 45.7% | SK-MEL-2 melanoma 20.9% | EKVX NSCLC 15% | TK-10 renal 34.4% | CCRF-CEM leukemia 17.1% | MOLT-4 leukemia 21.4%
active: U251 CNS 8.21% | PC-3 prostate 2.08% | SK-MEL-5 melanoma -57.3% | SN12C renal 7.28% | UO-31 renal -19.2% | ACHN renal 1.41% | CAKI-1 renal -40% | A498 renal -13.8%

Clc1ccc(/C=N/Nc2nc3ccccc3s2)c(Cl)c1
inactive: HCT-15 colon 85% | HT29 colon 84.1% | SNB-75 CNS 84.3% | SNB-19 CNS 103% | U251 CNS 76.3% | PC-3 prostate 79.5% | SK-MEL-5 melanoma 98.4% | UACC-62 melanoma 103% | LOX IMVI melanoma 84.7% | SK-MEL-28 melanoma 114% | SK-MEL-2 melanoma 112% | EKVX NSCLC 66.9% | SN12C renal 95.3% | UO-31 renal 68.2% | TK-10 renal 95.4% | ACHN renal 82.8% | CAKI-1 renal 82% | A498 renal 81.6% | CCRF-CEM leukemia 80.5% | MOLT-4 leukemia 98.4%

O=c1cc(-c2ccccc2)oc2c(O)c(O)ccc12
inactive: HCT-15 colon 38% | HT29 colon 77.4% | SNB-75 CNS 73.7% | SNB-19 CNS 58% | U251 CNS 43.1% | PC-3 prostate 67.4% | SK-MEL-5 melanoma 53.6% | UACC-62 melanoma 72.7% | LOX IMVI melanoma 53.9% | SK-MEL-28 melanoma 81% | SK-MEL-2 melanoma 85.4% | EKVX NSCLC 90% | SN12C renal 68.7% | UO-31 renal 36.2% | TK-10 renal 75.2% | ACHN renal 40.1% | CAKI-1 renal 37.4% | A498 renal 73.1% | CCRF-CEM leukemia 41.6% | MOLT-4 leukemia 55.9%
